The panel holds about 83,000 compounds, 20% with a hit somewhere; the sample as a whole holds those more often.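 Activity criterion: percent growth below 10, measured after cells in 96-well plates were exposed to a single compound concentration for 48 hours.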 Unmarked numbers belong to inactive results. Activity calls are given as the source filed them.
How the values were obtained:
Assay in all cases: NCI-60 one-dose screen, 48 h (100 = growth as untreated, 0 = no growth, -100 = all killed)
Details in all cases: 10 µM unless noted
BT-549 breast = test system: BT-549 breast
MDA-MB-435 melanoma = test system: MDA-MB-435 melanoma
SW-620 colon = test system: SW-620 colon
MCF7 breast = test system: MCF7 breast
HCT-116 colon = test system: HCT-116 colon
HCC-2998 colon = test system: HCC-2998 colon
KM12 colon = test system: KM12 colon

Structure (SMILES) | growth (BT-549 breast) | growth (MDA-MB-435 melanoma) | growth (SW-620 colon) | growth (MCF7 breast) | growth (HCT-116 colon) | growth (HCC-2998 colon) | growth (KM12 colon)
COc1ccc(-c2cc(C(=O)N3N=C(c4ccc(N)cc4)CC3c3ccc(OC)cc3)c3cc(OC)ccc3n2)cc1 (stereo not drawn) | 66.4% | 3.45% (active) | 30.1% | 14.2% | 7.78% (active) | 91.6% | 22.5%
COc1cc(N=Nc2cc(S(=O)(=O)O)cc3cc(S(=O)(=O)O)cc(O)c23)c(C)cc1N=Nc1c(S(=O)(=O)O)cc2cc(Nc3ccccc3)ccc2c1O | 103% | 109% | 108% | 103% | 98.4% | 105% | 102%
CC(C)NS(=O)(=O)c1cccc(-c2ccc3c4c(n(CCCN(C)C)c(=O)c3c2)-c2ccccc2C4=O)c1 | 95.6% | 92.9% | 57.4% | 38.8% | -66% (active) | 96.8% | 93.9%
CSc1nc(-c2ccc(F)cc2)c(C#N)c(N2CCOCC2)n1 | 95.3% | 105% | 97.5% | 90.4% | 96.6% | 101% | 101%
C(=C\c1cn(-c2ccccc2)nc1-c1ccccc1)/c1nnc(-c2c[nH]c3ccccc23)o1 | 81% | 49% | 45.8% | 34.3% | 24.7% | 97.3% | 37.9%
O=C1NN(c2ccccc2)C(c2ccc3c(c2)OCO3)N2CCC[C@@H]12 (stereo partly drawn) | 114% | 105% | 105% | 87.5% | 94.3% | 82.2% | 98.8%
CC(C)(C)c1nc2c(s1)c1nc(N)ncc1c1ccc(NS(=O)(=O)c3c(F)cccc3F)c(F)c12 | 77.4% | 38.6% | 110% | 89.8% | 49.3% | 82% | 35.5%
Cn1cc(-c2ccc3c(c2)ncn3-c2ccc(CC(=O)Nc3cc(C(C)(C)C)on3)cc2)cn1 | 31.5% | 34.8% | 33.7% | 26.9% | 16.6% | 76.3% | 16.3%
CCN1CCN(c2ccc(NC(=O)Nc3nc4ccc(-c5ccccc5OC)cc4s3)cc2)CC1 | 31.6% | -85.5% (active) | -70% (active) | -70.8% (active) | -82.3% (active) | -88.1% (active) | -83.5% (active)
CN1C(=O)c2cc(Cl)nc3c(NC(=O)c4cccc(Cl)c4)c(Cl)c(NC(=O)c4cccc(Cl)c4)c1c23 | -8.59% (active) | 3.49% (active) | -58.3% (active) | 18.1% | -56.2% (active) | 9.23% (active) | 64.3%
COC(=O)CCc1n(Cc2ccc3ccccc3c2)c2ccccc2[n+]1Cc1ccc2ccccc2c1 | -7.25% (active) | -13.5% (active) | 12.1% | 1.95% (active) | 0.405% (active) | -2.47% (active) | -58.7% (active)
COc1cc(NCC(=O)Nc2cc(Nc3cccc(C(F)(F)F)c3)ncn2)c(Cl)c(OC)c1Cl | 88.9% | 102% | 104% | 85.8% | 87.4% | 103% | 92.3%
COc1ccc(-c2cn(-c3ccc(Cl)cc3)c(=S)[nH]2)cc1OC | 78.6% | 86.1% | 114% | 72.2% | 32.2% | 79.2% | 70.2%
O=C(O)COc1ccc2c(=O)c3sc4c(=O)c5ccccc5c(=O)c4c3c(=O)c2c1 | -97% (active) | -88.6% (active) | 10.1% | -57% (active) | 24.9% | -21.1% (active) | 51.5%
COc1ccccc1-c1ccc2nc(NC(=O)Nc3cc(C(F)(F)F)cc(C(F)(F)F)c3)sc2c1 | 13.2% | 10.9% | 11.9% | 4.1% (active) | 4.85% (active) | 11.8% | 3.63% (active)
COc1ccc(-c2nnc(N3CCN(C(=O)CN4CCN(c5ccccc5)CC4)CC3)nc2-c2ccc(OC)cc2)cc1 | -16.1% (active) | 22.7% | 35.7% | 11.7% | 8.34% (active) | 22.2% | 16.8%
C=C1C(=O)O[C@H]2[C@H]1CC/C(COC(=O)NCc1nc3ccccc3[nH]1)=C\CC[C@@]1(C)O[C@@H]21 | 86.7% | 63.1% | 25.2% | 36.5% | 47.5% | 104% | 99.3%

Structure (SMILES) | growth (BT-549 breast) | growth (MDA-MB-435 melanoma) | growth (SW-620 colon) | growth (MCF7 breast) | growth (HCT-116 colon) | growth (HCC-2998 colon) | growth (KM12 colon)
Cc1ccc(CS/C(=C\c2ccc([N+](=O)[O-])cc2)C(=O)c2ccc(F)cc2)cc1 | 75.8% | 33.5% | -11.5% (active) | -4.97% (active) | -53.1% (active) | 83.7% | 13.2%
COc1ccc(-c2nc(C#N)c(NCC(c3ccc(Cl)cc3)N3CCCCC3)o2)cc1 (stereo not drawn) | 106% | 77.1% | 97.5% | 80.6% | 80.5% | 107% | 84.9%
COc1ccccc1Nc1nnc(-c2ccc(Cl)cc2)o1 | 56.9% | -5.9% (active) | 20.9% | 17.1% | 34.1% | 82% | 23.9%
Cc1nc2sc(C(=O)Nc3cccc4ccccc34)c(N)c2cc1C(C)O (stereo not drawn) | 26.2% | -33.7% (active) | 30.5% | 17.8% | 8.51% (active) | 15.7% | 18.2%
Nc1c(C(=O)Nc2ccccn2)sc2nc3c(cc12)CCCCCC3 | 31% | -57.5% (active) | 19% | 15.6% | 7.24% (active) | 48.9% | 14.4%
O=C1Nc2ccc(Cl)cc2/C1=N/c1nc(-c2ccc(F)cc2)cs1 | 55.4% | 9.56% (active) | 27.7% | 12.5% | 28.4% | 42.2% | 28.2%
COc1ccc2nc(-c3ccc(Cl)cc3)cc(-c3nnc(SC/C(=N/O)c4ccccc4)o3)c2c1 | 46.8% | 47% | 26.5% | 19.9% | 3.9% (active) | 84% | 58.1%
COc1ccc(-c2cc(-c3nnc(SCC(=O)Nc4ccc(C(C)=O)cc4)o3)c3ccccc3n2)cc1 | 14.8% | 11.5% | 5.51% (active) | -15.7% (active) | -26.9% (active) | 96.5% | 39.2%
CC(C)(C)c1nn(-c2ccccc2)c2c1COCN2Cc1ccc(Cl)cc1 | 122% | 100% | 82.9% | 80.1% | 62.8% | 51.9% | 86.4%
O=C1CCC23OC(C(O)c4ccccc4N12)C1C(Br)=NOC13 (stereo not drawn) | 102% | 96.2% | 107% | 96.5% | 94.6% | 100% | 103%
Cc1cccc(C)c1NCc1nnc(-c2ccco2)o1 | 99% | 103% | 93.8% | 87.1% | 84.1% | 103% | 91.6%
C#C[C@@]1(O)[C@@H](CO)O[C@@H](n2ccc3c(N)ncnc32)[C@@H]1O | -8.06% (active) | -28.9% (active) | 1.33% (active) | 3.61% (active) | 5.2% (active) | -44.2% (active) | 0.307% (active)
O=C1NN(c2ccccc2)C(c2ccc(Cl)cc2)N2CCC[C@H]12 (stereo partly drawn) | 117% | 99.2% | 87.3% | 79.9% | 99.7% | 88.1% | 94.9%
CC(=O)OCC1OC(OC2C(COC(C)=O)OC(OCCC[S-])C(OC(C)=O)C2OC(C)=O)C(OC(C)=O)C(OC(C)=O)C1OC(C)=O.[Au+].c1ccc(CN2[CH-]N(Cc3ccccc3)C(c3ccccc3)=C2c2ccccc2)cc1 (stereo not drawn) | 25.3% | 18.9% | 18.5% | 7.42% (active) | 9.17% (active) | 45.2% | 26.7%
NS(=O)(=O)c1ccc(C2C3=C(CCCC3=O)OC3=C2C(=O)c2ccccc2C3=O)cc1 (stereo not drawn) | -99.8% (active) | -93% (active) | -45.4% (active) | -61.5% (active) | -73.6% (active) | -61.4% (active) | -29.1% (active)
CC1CCCN(CCCCCOc2ccc3oc4ccc(Cl)cc4c(=O)c3c2)C1 (stereo not drawn) | 80.3% | 25.1% | 56.6% | 60.8% | 32.2% | 78.3% | 59.4%
N#C/C(=C/c1ccc(O)c([N+](=O)[O-])c1)c1nc(-c2ccc([N+](=O)[O-])cc2)cs1 | 36.3% | 40.2% | 54.2% | 25.8% | 33.8% | 30.4% | 36%
